Screening results (PubChem)
An excerpt weighted towards active compounds, which were near 19% of everything screened.
DT40 TDP1 CPT – DT40-hTDP1 cell growth loss with CPT | Potency, µM (titrated, usually from 46.2 µM), for inactives: at the highest dose activity change, negative = growth inhibition, actives largely listed as inhibitors | 420,000 tested, 12% active | chicken DT40 Tdp1-/-;hTDP1 cells + 20 nM CPT, ATP luminescence, 48 h | AID 686979; also: potency is read from the fitted curve at half-maximal effect; % is scaled to controls: 0 for no effect and ±100 for the full control effect; nearly all actives have a fitted effect of over 55% in size
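Chicken DT40 Tdp1-/- cells stably complemented with human TDP1 were seeded at 400 cells/well in medium containing 20 nM camptothecin, exposed to pin-transferred compounds, and grown at 37 °C for at least 48 hr. Viability was read as ATP luminescence.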
BCR signal inh – inhibitors of chronic active B-cell receptor signaling; ABC-DLBCL IkBa-CBG/CBR reporter, luminescence ratio, 4 h; Potency, µM (top dose mostly 46.1 µM), for the others: at the top dose activity change, negative = inhibition, usual class: inhibitors; 340,000 tested, 0.05% active; active = well fitted inhibition curve with a large enough effect in the signal ratio, with a control signal flat, not every such curve was filed as active; inconclusive = small, poorly fitted or top-dose-only effect, or effect the other way, or a change in a side signal; the % refers to the signal ratio;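 also: potency is read from the fitted curve at half-maximal effect; plate controls were basal doxycycline-induced cells for no effect and cells given 10 µM MG132 for full effect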
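Compounds up to 46 uM were incubated four hours with TMD8 cells whose green CBG68 luciferase is fused to IkappaBalpha; red CBR luminescence normalised the signal, and concentration-effect curves were fitted to fusion, red and ratio data.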
DT40 TDP1 no CPT – qHTS for Inhibitors of human tyrosyl-DNA phosphodiesterase 1 (TDP1): qHTS in cells in absence of CPT; Potency, µM (doses to about 46.2 µM), inactives show at the top dose activity change, negative = growth inhibition, usual class: inhibitors; 420,000 tested, 15% active; DT40 Tdp1-/- hTDP1 cells, no CPT, ATP luminescence, 48 h; also: potency is read from the fitted curve at half-maximal effect; % is scaled to controls: 0 for no effect and ±100 for the full control effect; nearly all actives have a fitted effect of over 55% in size
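A cellular qHTS used chicken DT40 cells lacking endogenous Tdp1 but carrying stably transfected human TDP1. Compounds were applied without camptothecin, and cell growth kinetics were judged by ATP-dependent luminescence after ≥48 hr.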
IL1B secr inh – inhibitors of inflammasome signaling (IL-1 beta secretion) | 360,000 tested, 4.7% active | THP-1 LPS/ATP IL-1B secretion, AlphaLISA, 16 h; hits give low values | activity change, % at 57.5 µM; in the data active = activity change below about -50%; inconclusive = mostly about -30% to -49%; also: % is scaled to controls: 0 for no effect and ±100 for the full control effect
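Secreted IL-1B measured by AlphaLISA bead assay after 16 h compound exposure of THP-1 cells; compounds (final up to 57.5 uM) added 1 h before LPS (250 ng/mL) and ATP (1.25 mM) stimulation; lower signal means less secretion.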
SW480 rereplic – DNA re-replication induction in SW480 cells; 340,000 tested, 1.8% active; SW480 DNA re-replication, Hoechst DNA content imaging, 48 h; Potency, µM (series often up to 46.1 µM), for the others: at the top dose re-replication activation, actives largely listed as activators; also: potency is read from the fitted curve at half-maximal effect; % of control where 0% means no effect; nearly all actives have a fitted effect of over 55% in size
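Per well, 250 cells were exposed to pinned compound for 48 hr. Nuclear DNA was visualised with Hoechst (40 min, 37 C) and total object intensity recorded by fluorescence scanning.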
MCF10A rerep – induces DNA re-replication in MCF 10a normal breast cells | MCF 10A DNA re-replication, Hoechst nuclear intensity, 48 h | Potency, µM (doses to about 46.1 µM), inactives show top-dose activity, positive = re-replication, usual class: activators | 350,000 tested, 2.9% active; also: potency is read from the fitted curve at half-maximal effect; % of control where 0% means no effect; nearly all actives have a fitted effect of over 50% in size
The depositor's hits bear a star. Unless noted, calls follow the shape of the dose curve; as a rule, active = well fitted curve in the direction sought with a large enough effect; inconclusive = small, poorly fitted or top-dose-only effect, or another doubt; inactive = no such curve, though single readings can be large; an effect the other way counts as inactive or inconclusive.

Results for CCOc1cc(NC(=O)c2ccccc2[N+](=O)[O-])c(OCC)cc1NC(=O)CC(C)C ?
DT40 TDP1 CPT: -9%; BCR signal inh: -8%; DT40 TDP1 no CPT: -16%; IL1B secr inh: 8; SW480 rereplic: -10%; MCF10A rerep: -4%

Results for CCc1ccc(C(=O)COC(=O)c2cccnc2Cl)cc1 ?
DT40 TDP1 CPT: 9%; BCR signal inh: inconclusive; DT40 TDP1 no CPT: inconclusive; IL1B secr inh: 8; SW480 rereplic: -4%; MCF10A rerep: 0%

What do the screens show for `COc1ccc(C(=O)N2CCN(c3ccc(C)cc3)CC2)cc1OC`?
DT40 TDP1 CPT: inconclusive; BCR signal inh: -1%; DT40 TDP1 no CPT: inconclusive; IL1B secr inh: 24; SW480 rereplic: -4%; MCF10A rerep: -1%

Results for Cc1nc(SCC(=O)Nc2ccc(F)cc2)c2oc3ccccc3c2n1 ?
DT40 TDP1 CPT: -6%; BCR signal inh: inconclusive; DT40 TDP1 no CPT: -6%; IL1B secr inh: -8; SW480 rereplic: -7%; MCF10A rerep: inconclusive

How did Cc1cccc(C(=O)NNC(=O)c2ccc(Cl)cc2)c1O do in these assays?
DT40 TDP1 CPT: inconclusive; BCR signal inh: inconclusive; DT40 TDP1 no CPT: 21µM*; IL1B secr inh: 14; SW480 rereplic: inconclusive; MCF10A rerep: -2%

What do the screens show for `CCCc1nc2sc3c(c2c(=O)[nH]1)CCCC3`?
DT40 TDP1 CPT: inconclusive; BCR signal inh: 5%; DT40 TDP1 no CPT: inconclusive; IL1B secr inh: 24; SW480 rereplic: -8%; MCF10A rerep: -3%

What do the screens show for `O=C(CCN1C(=O)c2ccccc2Sc2ncccc21)Nc1ccc(F)cc1`?
DT40 TDP1 CPT: 16µM*; DT40 TDP1 no CPT: inconclusive

How did O=C(NC1CCCC1)c1cc(-c2ccc(Cl)cc2Cl)on1 do in these assays?
DT40 TDP1 CPT: 3%; BCR signal inh: -5%; DT40 TDP1 no CPT: -22%; IL1B secr inh: -21; SW480 rereplic: -15%; MCF10A rerep: 0%

Results for CCOc1ccc(CCNc2ncnc3onc(C)c23)cc1OCC ?
DT40 TDP1 CPT: 2.9µM*; DT40 TDP1 no CPT: 2.1µM*

What do the screens show for `CN(C)c1ccc(C(=C2C=CC(=[N+](C)C)C=C2)c2ccccc2)cc1`?
DT40 TDP1 CPT: 0.84µM*; DT40 TDP1 no CPT: 0.6µM*; SW480 rereplic: 27%; MCF10A rerep: inconclusive

Results for COc1ccccc1Nc1nn2c(=O)c3ccc(C(=O)NCCCOC(C)C)cc3nc2s1 ?
DT40 TDP1 CPT: 5.2µM*; DT40 TDP1 no CPT: 4.1µM*

Results for Cc1cc(NCc2ccccc2)nc2ccccc12 ?
DT40 TDP1 CPT: inconclusive; BCR signal inh: inconclusive; DT40 TDP1 no CPT: inconclusive; IL1B secr inh: -3; SW480 rereplic: -8%; MCF10A rerep: -1%

What do the screens show for `CC(=O)N1CCN(c2ccc(NCc3ccc(-c4ccc(Br)cc4)o3)cc2)CC1`?
BCR signal inh: 5%; SW480 rereplic: 13µM*; MCF10A rerep: 23µM*

What do the screens show for `Cn1cccc1C(=O)N1CCC[C@@]2(CCN(C(=O)Nc3cccc(C#N)c3)C2)C1`?
DT40 TDP1 CPT: -5%; DT40 TDP1 no CPT: -16%

How did O=C1N=C(N2CCOCC2)S/C1=C/c1ccc(-c2ccc(F)cc2)o1 do in these assays?
DT40 TDP1 CPT: inconclusive; BCR signal inh: inconclusive; DT40 TDP1 no CPT: 21µM*; IL1B secr inh: -23; SW480 rereplic: inconclusive; MCF10A rerep: inconclusive

What do the screens show for `COc1ccc(-c2nc3ccccc3[nH]2)cc1`?
DT40 TDP1 CPT: 10µM*; BCR signal inh: inconclusive; DT40 TDP1 no CPT: 13µM*; IL1B secr inh: 2; SW480 rereplic: 11%; MCF10A rerep: -2%

How did COc1ccc(C2NC(=O)c3ccccc3N2)c(OC)c1OC (stereo not given) do in these assays?
DT40 TDP1 CPT: inconclusive; DT40 TDP1 no CPT: inconclusive; IL1B secr inh: 21

What do the screens show for `Cc1ccc(NC(=S)N=Nc2c(O)n(C)c3ccc(S(=O)(=O)N4CCOCC4)cc23)cc1C`?
DT40 TDP1 CPT: 2.1µM*; BCR signal inh: inconclusive; DT40 TDP1 no CPT: 3.7µM*; IL1B secr inh: 19; SW480 rereplic: 5%; MCF10A rerep: inconclusive

What do the screens show for `O=C(c1cnn2c(C(F)(F)F)cc(-c3ccc(F)cc3)nc12)N1CCc2ccccc2C1`?
DT40 TDP1 CPT: inconclusive; BCR signal inh: 1%; DT40 TDP1 no CPT: 21µM*; IL1B secr inh: -26; SW480 rereplic: inconclusive; MCF10A rerep: inconclusive

What do the screens show for `CNC(=S)N1N=C(c2ccc(C)cc2)CC1c1ccc(Br)cc1` (stereo not given)?
DT40 TDP1 CPT: 10µM*; BCR signal inh: inconclusive; DT40 TDP1 no CPT: 7.3µM*; IL1B secr inh: inconclusive; SW480 rereplic: 12%; MCF10A rerep: 8%

How did O=C(c1ccncc1)N1CCN(S(=O)(=O)c2ccc(F)cc2)CC1 do in these assays?
DT40 TDP1 CPT: -1%; BCR signal inh: 0%; DT40 TDP1 no CPT: 27%; IL1B secr inh: 3; SW480 rereplic: -2%; MCF10A rerep: 0%

Results for CCOC(=O)c1c(C)c(C(=O)OCC)n(C)c1C ?
DT40 TDP1 CPT: -5%; BCR signal inh: inconclusive; DT40 TDP1 no CPT: -12%; IL1B secr inh: -13; SW480 rereplic: -13%; MCF10A rerep: -7%

Results for CC(C)CC1C(=O)N(Cc2cn(Cc3ccco3)nn2)CCS(=O)(=O)N1Cc1ccc(-c2ccc(F)nc2)cc1 (stereo not given) ?
DT40 TDP1 CPT: inconclusive; DT40 TDP1 no CPT: 23µM*; IL1B secr inh: inconclusive

How did COc1cc(S(=O)(=O)N2CCOCC2)ccc1NC(=O)COC(=O)CC12CC3CC(CC(C3)C1)C2 do in these assays?
DT40 TDP1 CPT: inconclusive; BCR signal inh: 4%; DT40 TDP1 no CPT: 18µM*; IL1B secr inh: 0; SW480 rereplic: 1%; MCF10A rerep: 13%

How did O=C(c1ccccc1)N(Cc1cccc(Br)c1)C1CCS(=O)(=O)C1 (stereo not given) do in these assays?
DT40 TDP1 CPT: -3%; BCR signal inh: 0%; DT40 TDP1 no CPT: 3%; IL1B secr inh: 0; SW480 rereplic: -26%; MCF10A rerep: 19%

How did CC(=O)NC(=S)Nc1ccc(NC(=O)c2cccs2)cc1 do in these assays?
DT40 TDP1 CPT: -13%; BCR signal inh: inconclusive; DT40 TDP1 no CPT: inconclusive; IL1B secr inh: -7; MCF10A rerep: 4%

What do the screens show for `COc1cc2[nH]c3c(Cl)ncnc3c2cc1OC`?
DT40 TDP1 CPT: inconclusive; BCR signal inh: -7%; DT40 TDP1 no CPT: 21µM*; IL1B secr inh: -61*; SW480 rereplic: 0%; MCF10A rerep: 13%
